The results in this text go back to PubChem BioAssay.

Molecules are shown by their SMILES. Values joined by “and” are separate entries in the source; they are usually repeats but may differ in a detail not shown here. Equal values may be shown once. For part of these data: Potency and affinity values are given separately. Active and inactive are the calls of the source.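 Rule for the calls, unless noted: active = compounds whose cell count with miR-34 switched on is under 0.7 times the count with it off; inactive = the rest.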

Test [1] can be described thus: compounds altering circadian rhythm period length – cell-based, LOPAC library, luminescence reporter (AID 2774; call rule not given here;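 note: values are relative to mean of DMSO wells on each plate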). The note with it: circadian reporter cells, at 7 µM, actives lie on both sides.
Test [2] is described as follows: P. berghei load reduction in hepatocytes – cell-based, HepG2, luciferase luminescence, HepG2 viability, primary screen (AID 624349; in the data active = parasite load remaining mostly below about 12%, no sharp cut-off; inactive = mostly above about 10%;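 note: 100% = mean of DMSO negative control wells on the same plate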). The note with it: P. berghei liver stage in HepG2, luciferase luminescence, concentration not given here; parasite load remaining: stronger effect = lower value; viability: measured here: HepG2 viability without parasites.
For test [3], the system named is Hepatitis C virus NS3 helicase. In words: blockers of NS3h binding to ssDNA – biochemical, fluorescence polarization, LOPAC1280 library, primary screen (AID 687035; in the data active = inhibition above about 37%). The note with it: Purified HCV NS3 helicase, Cy5-dT15 ssDNA binding fluorescence polarization; stronger effect = higher value; concentration not given here. (In general: Fluorescence polarisation rises when a labelled molecule tumbles more slowly, as on binding a larger partner.)

The target of test [4] is 6-phosphogluconate dehydrogenase, decarboxylating (Homo sapiens) (UniProt P52209). In words: inhibition of human phosphogluconate dehydrogenase – biochemical, recombinant enzyme, NADPH absorbance, primary screen (AID 1159550;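 active = at least 20% inhibition of 6-phosphogluconate dehydrogenase activity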). The note with it: recombinant 6PGD, NADPH absorbance 341 nm; at 10 µM; stronger effect = higher value.
Sequence of 6-phosphogluconate dehydrogenase, decarboxylating (Homo sapiens) (P52209 whole entry, looked up): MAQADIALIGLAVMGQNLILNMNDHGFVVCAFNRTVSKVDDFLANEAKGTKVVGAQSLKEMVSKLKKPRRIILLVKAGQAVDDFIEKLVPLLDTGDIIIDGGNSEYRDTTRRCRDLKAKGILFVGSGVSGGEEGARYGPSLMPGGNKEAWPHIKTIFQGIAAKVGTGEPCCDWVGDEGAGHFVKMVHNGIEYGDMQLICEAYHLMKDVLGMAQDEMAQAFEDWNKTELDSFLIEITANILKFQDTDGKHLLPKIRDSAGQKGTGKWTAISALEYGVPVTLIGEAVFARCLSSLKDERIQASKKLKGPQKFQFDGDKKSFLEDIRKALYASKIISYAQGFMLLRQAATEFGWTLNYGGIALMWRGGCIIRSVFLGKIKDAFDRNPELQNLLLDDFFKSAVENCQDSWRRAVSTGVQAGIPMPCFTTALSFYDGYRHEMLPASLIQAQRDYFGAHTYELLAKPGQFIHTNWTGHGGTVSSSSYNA
Test [5] can be described thus: EMT-state selective cytotoxicity in co-culture – imaging, PC-3E GFP, TEM4-18 mCherry, primary screen (AID 1345086;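 active = compounds killing one labelled cell type while sparing the other, by normalised counts and ratio limits, not self-fluorescent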;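 for all read-outs here: cells exposed to compound for 72 h before imaging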;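 for red/green cell ratio (normalised): normalised mesenchymal count divided by normalised epithelial count so high means epithelial killing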). The note with it: PC-3E GFP / TEM4-18 mCherry co-culture, imaging cell counts, at 1 µM; for red/green cell ratio (normalised): actives lie on both sides, counts scaled to control wells, 1 = unselective.
The nature of test [6]: blockers of cellular phospholipid synthesis – cell-based, LOPAC library, screen 4, primary screen (AID 1347384; call rule not given here). The note with it: animal cells, phospholipid biosynthesis inhibition screen; at 10 µM.
Test [7] can be described thus: MELAS cybrid and Rieske KO viability enhancers – cell-based, MELAS cybrids, Rieske KO mouse fibroblasts, CellTiter-Glo, primary screen (AID 1508586;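 active = mean z-score across replicates of 1.96 or higher in either the MELAS or the Rieske mutant cell line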;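 note: z relative to plate mean and SD of compound and empty wells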). The note with it: low glucose. Background: In ATP-based viability assays light output follows the ATP content of the culture.
Test [8] deals with NAD(+) hydrolase SARM1 (Homo sapiens) (UniProt Q6SZW1). Put plainly: blocking NAD cleavage by SARM1 SAM-TIR – cell lysate, NAD-Glo luminescence (AID 1508614;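 active = compound whose remaining NAD level is above about 45 nM, limit read from the data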;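 note: higher remaining NAD means stronger inhibition of SARM1 NADase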). The note with it: SAM-TIR HEK293T lysate NADase, at 1 µM, stronger effect = higher value.
Sequence of NAD(+) hydrolase SARM1 (Homo sapiens) (Q6SZW1 whole entry, looked up, the tested form may be a part): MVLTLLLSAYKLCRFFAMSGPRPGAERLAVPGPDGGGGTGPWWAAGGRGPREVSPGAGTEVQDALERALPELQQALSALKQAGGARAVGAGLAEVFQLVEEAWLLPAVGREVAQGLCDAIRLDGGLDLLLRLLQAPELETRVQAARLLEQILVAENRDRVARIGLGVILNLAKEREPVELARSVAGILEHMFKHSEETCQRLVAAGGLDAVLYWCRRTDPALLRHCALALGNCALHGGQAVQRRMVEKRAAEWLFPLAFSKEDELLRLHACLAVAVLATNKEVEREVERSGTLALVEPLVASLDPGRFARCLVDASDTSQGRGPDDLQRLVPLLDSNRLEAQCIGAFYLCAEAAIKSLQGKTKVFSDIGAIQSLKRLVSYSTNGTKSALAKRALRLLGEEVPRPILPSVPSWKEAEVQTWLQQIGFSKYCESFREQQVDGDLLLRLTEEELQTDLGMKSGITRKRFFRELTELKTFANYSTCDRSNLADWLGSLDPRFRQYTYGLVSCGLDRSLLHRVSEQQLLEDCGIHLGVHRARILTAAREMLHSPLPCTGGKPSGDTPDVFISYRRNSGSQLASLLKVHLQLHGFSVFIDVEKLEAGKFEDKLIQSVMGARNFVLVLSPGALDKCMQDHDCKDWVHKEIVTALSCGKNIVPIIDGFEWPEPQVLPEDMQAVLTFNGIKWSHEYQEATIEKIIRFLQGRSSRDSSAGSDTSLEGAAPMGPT
In test [9] the target is Mitogen-activated protein kinase 7 (Homo sapiens) (UniProt Q13164). In words: Gal4-ERK5 driven luciferase induction – cell-based, HTS, primary screen (AID 1508626;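 active = luciferase signal above three times the same-plate solvent-only control wells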;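 note: luciferase driven by Gal4-ERK5 fusion binding five Gal4 sites before minimal TATA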). The note with it: HeLa Gal4-ERK5 transactivation, 18 h, at 5 µM, stronger effect = higher value.
Sequence of Mitogen-activated protein kinase 7 (Homo sapiens) (Q13164 whole entry, looked up, the tested form may be a part): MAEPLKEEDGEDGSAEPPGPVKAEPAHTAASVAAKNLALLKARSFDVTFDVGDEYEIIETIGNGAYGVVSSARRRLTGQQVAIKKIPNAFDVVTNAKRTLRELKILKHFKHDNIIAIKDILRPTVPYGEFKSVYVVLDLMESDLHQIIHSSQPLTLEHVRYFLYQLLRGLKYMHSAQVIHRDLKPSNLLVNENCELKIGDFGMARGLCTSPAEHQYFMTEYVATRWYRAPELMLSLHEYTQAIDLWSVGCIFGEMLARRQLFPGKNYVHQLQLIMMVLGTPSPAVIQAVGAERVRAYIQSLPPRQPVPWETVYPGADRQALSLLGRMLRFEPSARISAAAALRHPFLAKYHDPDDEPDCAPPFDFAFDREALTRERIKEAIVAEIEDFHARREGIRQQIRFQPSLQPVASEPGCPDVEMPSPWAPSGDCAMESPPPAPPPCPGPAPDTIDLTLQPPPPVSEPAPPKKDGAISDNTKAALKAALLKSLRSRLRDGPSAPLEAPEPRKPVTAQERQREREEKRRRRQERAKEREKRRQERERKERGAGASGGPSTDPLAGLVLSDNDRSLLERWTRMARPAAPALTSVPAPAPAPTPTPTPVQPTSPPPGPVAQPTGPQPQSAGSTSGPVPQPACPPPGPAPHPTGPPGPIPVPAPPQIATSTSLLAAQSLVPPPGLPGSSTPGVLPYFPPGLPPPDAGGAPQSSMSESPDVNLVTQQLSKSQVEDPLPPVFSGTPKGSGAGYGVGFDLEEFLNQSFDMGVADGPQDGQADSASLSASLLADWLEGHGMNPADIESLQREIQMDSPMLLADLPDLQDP
A short description of test [10]: galactose survival enhancers in mitochondrial complex I cybrids – cell-based, galactose medium, ATP luminescence, primary screen (AID 1645843;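 active = z-score of at least 1.8 in each of two replicates, scored against plate mean and spread of sample wells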;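 note: positive z means more ATP and so rescue of galactose-driven cybrid death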). The note with it: complex I mutant cybrid cells, 72 h, stronger effect = higher value.
Test [11] in a line: viability loss with induced miR-34 in A549 – imaging, A549 dox-inducible miR-34, nuclei and caspase counts, primary screen (AID 1347080). The note with it: A549 miR-34 inducible, Hoechst nuclei count, 48 h.
A short description of test [12]: blockers of polyQ-driven CASP3 activation – cell-based (AID 1583). The note with it: polyglutamine-induced caspase-3 activation, cell assay; stronger effect = higher value;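 tested at 10 µM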.
Test [13] in a line: yeast 75Q aggregation reduction – 75Q-TubU reporter (AID 1593). The note with it: Yeast 75Q polyglutamine aggregation reporter.
A short description of test [14]: restoration of touch response, mutant HTT neurons – whole organism, C. elegans mechanosensory neurons, N-terminal huntingtin (AID 1599). The note with it: C. elegans polyQ-huntingtin mechanosensory neurons, stronger effect = higher value.
Test [15] can be described thus: blockers of cytochrome c efflux from mitochondria – biochemical, purified mitochondria (AID 1603).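 Note: mouse liver mitochondria challenged with calcium chloride; signal normalized to the plate average as 100%.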 The note with it: stronger effect = lower value.
The nature of test [16]: polyglutamine aggregate formation blockers (AID 1604). The note with it: polyglutamine-induced protein aggregation inhibition assay; stronger effect = higher value; tested at 2.5 µM.
Test [17] can be described thus: glutamate transport activators, MN-1 cells, MN-1 cell line (AID 1612).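 Note: tested at 1 µM final; 0% = mean of DMSO vehicle wells on each plate; positive means more glutamate uptake than control and negative means less.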 The note with it: MN-1 motor neuron cells, stronger effect = higher value.
Test [18] is described as follows: 75Q-TubH aggregate inhibition, S. cerevisiae, yeast (AID 1616). The note with it: S. cerevisiae 75Q-TubH polyglutamine aggregation suppression; stronger effect = higher value.
Test [19] can be described thus: GFP-Q80 aggregate reduction, neuronal-like cells, cell-based, NGF-treated PC12, GFPQ80 (AID 1614).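 Note: lower means fewer inclusions and 0 means no inclusions at all.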 The note with it: PC12 NGF-treated GFP-polyQ80 inclusion reduction.
Where [20] appears, read: measured here: epithelial PC-3E GFP cell survival.
Setting [21] is: measured here: mesenchymal TEM4-18 mCherry cell survival.
Where [22] appears, read: MELAS cybrid survival, CellTiter-Glo 48 h, stronger effect = higher value.
Where [23] appears, read: Rieske KO mouse fibroblast survival, CellTiter-Glo 72 h.
Where [24] appears, read: stronger effect = lower value, cell number ratio, induced over uninduced.
Setting [25] is: measured here: relative caspase fold change +Dox/-Dox.
[26] abbreviates: measured here: total cells with miR-34 induction, stronger effect = lower value.
The mark [27] stands for this setting: measured here: total cells without miR-34 induction.

Usually viability stands for a read-out of living cells in per cent, often relative to untreated cells. As a reminder, the inhibition is the relative decrease from the control value, in per cent.

For `C1CCc2nnnn2CC1`, in [1], the period change is -0.075 h (inactive). For the same molecule, the parasite load remaining in [2] is 23.8% (inactive) and 86.6% (inactive) and 79.3% (inactive). Moreover, in test [2], the viability was 50.2% and 91.9% and 103%. Besides, the inhibition in test [3] was -2% (inactive); in test [4] it was 10.8% (inactive). The red/green cell ratio (normalised) in test [5] is 1.25 (inactive). The normalised cell number came out at 1.11 in test [5] (setting [20]) and 1.38 in test [5] (setting [21]). The molecule was called inactive in [6]. The z-score is -0.00315 (inactive) in test [7] (setting [22]); -0.232 in test [7] (setting [23]); 0.7 (inactive) and 0.6 (inactive) in test [10]. The remaining NAD in test [8] was 10 nM (inactive). Moreover, the luciferase signal in test [9] was 96 AU (inactive).
Regarding `O=C(/C=C/c1ccc(O)cc1)c1ccc(O)cc1O`, the period change in test [1] was 0.18 h (inactive). Besides, the inhibition was 0% (inactive) in [3] and -4.78% (inactive) in [4]. Further, in test [5], the red/green cell ratio (normalised) was 1.01 (inactive). Moreover, the normalised cell number in test [5] (setting [20]) and in [5] (setting [21]) was 0.91 each time. In addition, the fold change is 1.12 (inactive) in test [11] (setting [24]) and 0.85 in test [11] (setting [25]). Also, the cell count was found to be 9020 in [11] (setting [26]) and 8080 in [11] (setting [27]). In addition, in test [6], the result was inactive. Also, in [9], the luciferase signal is 80 AU (inactive). The z-score in [10] is -0.25 (inactive).
As for `CC(=O)[C@@]1(O)CCC2C3CCC4=CC(=O)CC[C@]4(C)C3CC[C@@]21C` (some centres not stated), the inhibition in [4] was 7.07% (inactive). For the same molecule, the red/green cell ratio (normalised) in [5] was 0.98 (inactive). For the same molecule, the normalised cell number in test [5] (setting [20]) is 0.94; in [5] (setting [21]), 0.92. Moreover, the fold change in [11] (setting [24]) was 0.883 (inactive); in [11] (setting [25]) it was 0.857. Besides, the cell count in test [11] (setting [26]) was 7810; in [11] (setting [27]), 8840.
For the molecule `O=C(CCc1ccc(O)cc1)c1c(O)cc(O)cc1O[C@@H]1O[C@H](CO)[C@@H](O)[C@H](O)[C@H]1O`, the parasite load remaining in test [2] was 28.4% (inactive). Moreover, in test [2], the viability was 69.5%. In addition, the inhibition in [4] is 5.05% (inactive). For the same molecule, in [5], the red/green cell ratio (normalised) was 1 (inactive). In addition, the normalised cell number in [5] (setting [20]) and in [5] (setting [21]) was 0.89 throughout. In addition, the fold change is 0.867 (inactive) in [11] (setting [24]) and 1.41 in test [11] (setting [25]). For the same molecule, the cell count in test [11] (setting [26]) worked out at 9120; in test [11] (setting [27]) it was 10500. Moreover, the z-score in test [7] (setting [22]) is -0.633 (inactive); in test [7] (setting [23]) it was -1.43; in test [10], -0.075 (inactive). For the same molecule, the luciferase signal in [9] is 28 AU (inactive).
In the case of `CCC(c1ccc(O)cc1)C(CC)c1ccc(O)cc1` (configuration not stated), the inhibition is 87.7% in test [12] and -4.21% (inactive) in test [4]. Further, the score in test [13] is -0.18. The same molecule displayed a rescue above control in test [14] of 0. Also, the cytochrome c release ratio in [15] amounted to 0.95. Besides, the inhibition of aggregation in test [16] is 62%. Also, the glutamate uptake change in [17] is -7.89%. Further, in test [18], the aggregation suppression score was -0.0418. In addition, the parasite load remaining in test [2] is 53.4% (inactive) and 65.7% (inactive). Besides, in test [2], the viability is 91.5% and 76.1%. Moreover, the red/green cell ratio (normalised) in test [5] is 0.99 (inactive). Further, the normalised cell number in test [5] (setting [20]) was 1.08; in test [5] (setting [21]) it was 1.07. Also, the fold change in test [11] (setting [24]) is 0.875 (inactive) and 0.921 (inactive); in [11] (setting [25]), 1.39 and 0.838. Moreover, the cell count was 8210 and 9640 in test [11] (setting [26]); 9390 and 10500 in test [11] (setting [27]). For the same molecule, the z-score in test [7] (setting [22]) is -0.359 (inactive) and -2.3 (inactive); in test [7] (setting [23]), 0.432 and -0.759. The luciferase signal in test [9] is 40 AU (inactive).
As to `O=C(/C=C/C=C/c1ccc2c(c1)OCO2)N1CCCCC1`, the values for the inhibition in test [12] and in [4] were -11.5% and 0.86% (inactive), respectively. In addition, the score in [13] worked out at 0.85. Moreover, the rescue above control in test [14] worked out at 3.18. Moreover, the cytochrome c release ratio in [15] worked out at 0.68. This molecule had an inhibition of aggregation in test [16] of 51%. Further, the glutamate uptake change in [17] was found to be 10.6%. Also, in test [19], the inclusion score was 2. In addition, the aggregation suppression score in [18] is 0.367. The red/green cell ratio (normalised) in test [5] was 0.95 (inactive). For the same molecule, the normalised cell number in test [5] (setting [20]) is 1.26; in test [5] (setting [21]) it was 1.2. Besides, the fold change in test [11] (setting [24]) is 0.898 (inactive) and 0.941 (inactive); in test [11] (setting [25]), 1.07 and 2.41. Moreover, the cell count is 7720 and 10400 in [11] (setting [26]); 8590 and 11100 in test [11] (setting [27]). Further, in test [8], the remaining NAD was 10 nM (inactive). Besides, the luciferase signal in test [9] was 80 AU (inactive).
